PubChem BioAssay (NCI)
This is part of a sample that, as a whole, favours compounds with a hit. Of some 79,000 tested, about 15% had one in any assay. Unmarked numbers belong to inactive results. Activity calls are given as the source filed them. Cut-off read from the data, not from the text of the source: active = growth inhibition above about 70%; inactive = the rest.

Key:
[1] = NCI Yeast Anticancer Drug Screen. Data for the rad50 strain (AID 155);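 note: 0% = growth of vehicle-only cultures of the same strain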; settings: S. cerevisiae rad50 strain growth inhibition, active compounds read high
Summary of the method: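 Yeast carrying a defined DNA repair defect were exposed to test compounds, and growth was compared with vehicle-treated controls to give percent inhibition.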

[2] = NCI Yeast Anticancer Drug Screen. Data for the mec2-1 strain (AID 157); settings: S. cerevisiae mec2-1 strain, active compounds read high
Summary of the method: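 Cells of the genetically defined mec2-1 yeast strain are incubated with test compound. Inhibition of growth is calculated against vehicle-treated controls.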

[3] = NCI Yeast Anticancer Drug Screen. Data for the sgs1 mgt1 strain (AID 161);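 note: 0% = growth of cultures given vehicle only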; settings: S. cerevisiae sgs1 mgt1 strain, active compounds read high
Summary of the method: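 Inhibition of yeast growth, normalised to vehicle-treated controls, is reported for a strain bearing genetic alterations in DNA damage repair.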

[4] = NCI Yeast Anticancer Drug Screen. Data for the cln2 rad14 strain (AID 165);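 note: 0% = growth equal to vehicle treated cultures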; settings: S. cerevisiae cln2 rad14 strain, active compounds read high
Summary of the method: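 The screen exposed genetically defined yeast (cln2 rad14) to test compounds and scored growth inhibition relative to vehicle-treated controls.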

[5] = NCI Yeast Anticancer Drug Screen. Data for the bub3 strain (AID 167); settings: S. cerevisiae bub3 mutant strain, active compounds read high
Summary of the method: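 Compounds were applied to a genetically altered yeast strain carrying a cell-cycle control defect. Growth inhibition was scored against vehicle-treated controls.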

[6] = NCI Yeast Anticancer Drug Screen. Data for the mlh1 rad18 strain (AID 175); settings: S. cerevisiae mlh1 rad18 strain growth inhibition, active compounds read high
Summary of the method: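 Compound-treated yeast growth, normalised to vehicle controls. Strain bears defined DNA repair mutations.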

[7] = at 5.0 µM (retest, dose inferred, filed as 0.5)
[8] = at 50.0 µM (retest, dose inferred, filed as 5.0)

| Structure (SMILES) | growth inhibition [1, 7] [%] | growth inhibition [1, 8] | growth inhibition ([1]; at 50.0 µM) | growth inhibition [2, 7] [%] | growth inhibition [2, 8] | growth inhibition ([2]; at 50.0 µM) | growth inhibition [3, 7] [%] | growth inhibition [3, 8] | growth inhibition ([3]; at 50.0 µM) | growth inhibition [4, 7] | growth inhibition [4, 8] | growth inhibition ([4]; at 50.0 µM) | growth inhibition [5, 7] [%] | growth inhibition [5, 8] | growth inhibition ([5]; at 50.0 µM) | growth inhibition [6, 7] | growth inhibition [6, 8] | growth inhibition ([6]; at 50.0 µM) |
| --- | --- | --- | --- | --- | --- | --- | --- | --- | --- | --- | --- | --- | --- | --- | --- | --- | --- | --- |
| COc1ccc(S)cc1 | 0 | 72% (active) | 78.9% (active) | 3 | 51% | 39.7% | 0 | 89% (active) | 94% (active) | -3% | 80% (active) | 69.5% | 0 | 62% | 76.5% (active) | 2% | 86% (active) | 83.8% (active) |
| O=C1c2ccccc2S(=O)(=O)CC1Br (stereo unspecified) | -7 | 96% (active) | 99.2% (active) | -21 | 85% (active) | 99.7% (active) | 13 | 98% (active) | 99.3% (active) | 6% | 58% | 99.3% (active) | -4 | 89% (active) | 99.4% (active) | – | – | – |
| c1ccc(CCCCc2ccncc2)cc1 | 1 | 28% | 87.3% (active) | 1 | 13% | 46.2% | 0 | 47% | 94% (active) | 5% | 11% | 63.6% | 24 | 81% (active) | 93.5% (active) | -3% | 18% | 88.5% (active) |
| CC(/C=C/c1cccs1)=N\NC(=S)NCC(C)C | -3 | 95% (active) | 95.6% (active) | 11 | 96% (active) | 96.2% (active) | 9 | -24% | 97% (active) | -2% | 96% (active) | 94% (active) | -1 | 95% (active) | 96.9% (active) | 3% | 96% (active) | 97% (active) |
| Oc1ccc(O)c2c1N=NC21c2ccccc2Oc2ccccc21 | 5 | 86% (active) | 65.6% | 7 | 89% (active) | 54% | 6 | 91% (active) | 83% (active) | 10% | 84% (active) | 86.5% (active) | 5 | 89% (active) | 86.6% (active) | 8% | 95% (active) | 90.8% (active) |
| CCCC(C1=C(O)CC(C)CC1=O)C1=C(O)CC(C)CC1=O (stereo unspecified) | -6 | -2% | -8.7% | -5 | -4% | 0.4% | -4 | 8% | -5.6% | -34% | 23% | -24.4% | -6 | 19% | -7.2% | – | – | – |
| CSC(=S)N/N=C\C(C)=N/N=C(N)N | 14 | 92% (active) | 94% (active) | 16 | 93% (active) | 74.5% (active) | 53 | 92% (active) | 85.4% (active) | -14% | 89% (active) | 18.9% | -4 | 92% (active) | 86.4% (active) | 30% | 90% (active) | 93.7% (active) |
| c1ccc([P+](c2ccccc2)(c2ccccc2)C2CCCCO2)cc1 (stereo unspecified) | 17 | 74% (active) | 67.8% | -4 | 83% (active) | 83.2% (active) | 4 | 69% | 35.1% | -2% | 77% (active) | 49.5% | 5 | 77% (active) | 54% | 1% | 61% | 81.1% (active) |
| CCNc1ncnc2c1ncn2Cc1ccco1 | -4 | 0% | -1.1% | -3 | 0% | 1.4% | -7 | -3% | 4.8% | 1% | -6% | 71.3% (active) | -2 | 1% | -4.05% | – | – | – |
| OC(Cn1cncn1)(Cn1cncn1)c1ccc(Cl)cc1Cl | 66 | 65% | 62.6% | 62 | 59% | 54.5% | 38 | 65% | 63.2% | 71% (active) | 77% (active) | 60.8% | 65 | 74% (active) | 56.7% | 75% (active) | 81% (active) | 48.2% |
